# From PubChem BioAssay
# Marburg entry inh: blocks Marburg virus binding to or entry into cells. Potency, µM (doses to about 37.8 µM), without a hit: at the highest dose activity change, negative = inhibition, most hits filed as inhibitors. actives 1.8% (n = 300,000). Marburg virus pseudotyped entry inhibition, cell reporter. AID 540276; calls by dose curve; tested in HEK293 cells; also: potency is read from the fitted curve at half-maximal effect
# FMDV antiviral: antivirals against foot and mouth disease virus. FMDV antiviral cell-based qHTS. Potency, µM (top dose mostly 57.9 µM), without a hit: at the highest dose activity change, negative = inhibition, most hits filed as inhibitors. actives 1.2% (n = 410,000). AID 1159524; calls by dose curve; tested in HEK293T cells; also: read-out not given here; potency is read from the fitted curve at half-maximal effect; nearly all actives have a fitted effect of over 45% in size
# VACV mCherry inh: inhibitors of vaccinia virus infection (mCherry reporter signal); Vaccinia virus mCherry reporter infection, fluorescence; Potency, µM (doses to about 36.5 µM), inactives show at the highest dose activity change, negative = inhibition, usual class: inhibitors; actives 0.63% (n = 310,000); calls by dose curve; tested in A549 cells; also: potency is read from the fitted curve at half-maximal effect; nearly all actives have a fitted effect of over 35% in size
# HCMV antiviral: inhibitors of human cytomegalovirus; AID 1259415; actives 4.5% (n = 410,000); HFF cells, HCMV-luciferase reporter, 72 h; stronger effect = lower value; activity change, negative = inhibition, % at 57.5 µM; in the data active = activity change below about -60%; inconclusive = no clear call, values can overlap the other calls; inactive = above about -39%
#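 Human foreskin fibroblasts infected with luciferase-reporter HCMV at MOI 1 PFU/cell, compounds at two doses. Luciferase measured 72 h post infection; normalized to buffer-only basal and Salinomycin (10uM) controls.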
# Lassa entry inh: blocks Lassa virus binding to or entry into cells; Lassa virus pseudotype entry inhibition, cell reporter; Potency, µM (highest dose often 37.9 µM), for inactives: at the top dose activity change, negative = inhibition, actives largely listed as inhibitors; actives 1.2% (n = 300,000); calls by dose curve; tested in HEK293 cells; also: potency is read from the fitted curve at half-maximal effect; nearly all actives have a fitted effect of over 50% in size
# Vaccinia Venus: vaccinia inhibition (Venus reporter) | Vaccinia virus Venus reporter expression, fluorescence | Potency, µM (doses to about 36.5 µM), for inactives: top-dose activity change, negative = inhibition, most hits filed as inhibitors | actives 0.46% (n = 330,000) | AID 720580; calls by dose curve; tested in A549 cells; also: potency is read from the fitted curve at half-maximal effect; nearly all actives have a fitted effect of over 30% in size
# An asterisk follows results filed as active; i = inactive; ? = inconclusive; / = no result shown; [ ] = remark or other dose. Compounds with a hit are over-represented: about 6.5% of the library has one in this group of screens. % is scaled to controls: 0 for no effect and ±100 for the full control effect.
SMILES,Marburg entry inh,FMDV antiviral,VACV mCherry inh,HCMV antiviral,Lassa entry inh,Vaccinia Venus
O=C(OC1Cc2c(O)cc(O)cc2OC1c1cc(O)c(O)c(O)c1-c1c(C2Oc3cc(O)cc(O)c3CC2OC(=O)c2cc(O)c(O)c(O)c2)cc(O)c(O)c1O)c1cc(O)c(O)c(O)c1 (stereo unspecified),/,-17%,i,/,/,14%
COc1cccc(N(C(=O)c2snc(C(N)=O)c2N)C(C(=O)NCC2CCCO2)c2cccs2)c1 (stereo unspecified),?,9%,?,?,3%[46.1 µM],-4%
COc1ccc(CNc2ncncc2-c2ccc(N(C)C)cc2)c(OC)c1,/,-23%,/,/,/,/
CCn1cc(CN(C)C(=O)CSc2nc(-c3ccco3)cc(C(F)(F)F)n2)c(C)n1,?,20µM*,-28%,-23,-24%,-22%
Cc1cc2nc(-c3ccccc3Br)n(C(C(=O)NC(C)(C)C)c3ccccc3)c2cc1C (stereo unspecified),/,/,/,-99*,/,/
O=C1C2C3C=CC(CC3)C2C(=O)N1c1ccccc1 (stereo unspecified),/,-6%,/,-15,/,/
Cc1cccc(C)c1Nc1c(-c2ccccn2)nc2c(C)cccn12,-6%[46.1 µM],-24%,-10%,-69*,0%[46.1 µM],-13%
N#Cc1ccc(C23OCCN2CCn2c3c3ccccc3[n+]2[O-])cc1 (stereo unspecified),/,1%,4µM*,5,/,-26%
Oc1c(N=Nc2nn[nH]n2)ccc2ccccc12,/,?,?,-85*,/,?
Cc1ccc(/C=N/Nc2nncn2N)cc1,?,13%,10µM*,-18,?,10µM*
CC1CCCN(CCCNC(=O)c2cc3c(s2)-c2ccccc2OC3)C1 (stereo unspecified),3.2µM*,-6%,?,-67*,?,?
COc1cc2nc(N3CCCCC3)nc(NC3CC3)c2cc1OC,/,/,-4%,/,/,-20%
CCOC(=O)C1=C[C@@H](C(C)(C)C)N(S(=O)(=O)c2ccccc2C)[C@H]1c1ccc(Cl)cc1,/,?,4%,-77*,/,0%
CS(=O)(=O)N1CCC2(CCN(c3ccccn3)CC2)CC1,/,5%,/,/,/,/
N#Cc1ccc(/C=N/NC(=O)c2cc(-c3cccs3)nc3ccccc23)cc1,6.3µM*,16%,?,-20,?,?
COc1ccc(-n2cc(CNCC3CC(=O)N(C4CC4)C3)c(-c3ccccc3Cl)n2)cc1 (stereo unspecified),11µM*,-13%,-13%,3,?,-14%
Brc1cc2c(cc1CN1CCN(c3ccccc3)CC1)OCCO2,?,-28%,?,27,?,5%
Fc1ccc(C(CCCn2nnc(-c3cccnc3)n2)c2ccc(F)cc2)cc1,?,?,?,-76*,-8%,?
COc1ccc(-c2nc3ccc(Br)cn3c2Cc2cccc(Cl)c2)cc1OC,/,-15%,15%,?,/,5%
CCOC(=O)c1c(NC(=O)CSc2nnc(-c3c[nH]c4ccccc34)n2CCOC)sc2c1CCCCC2,?,?,?,-67*,23µM*,?
Fc1ccccc1Cn1c2[n+](c3ccc(C(F)(F)F)cc31)CCCCC2,-5%[46.1 µM],-18%,i,-68*,-11%[46.1 µM],-17%
CC1CCN(CC(CS(=O)(=O)c2ccc([N+](=O)[O-])cc2)N2CCC(C)CC2)CC1 (stereo unspecified),/,28µM*,?,-62*,/,?
Cc1noc(Cn2c(=O)c3cc4c(cc3n(CC(=O)Nc3cccc(Cl)c3)c2=O)OCO4)n1,/,?,-4%,6,18%[46.1 µM],-6%
OCC1OC(n2cnc3c(NCc4ccco4)ncnc32)C(O)C1O (stereo unspecified),?,-16%,?,-81*,4.5µM*,?
Cc1cccc(CNc2ncnc3ccc(-c4ccc5c(c4)OCCO5)cc23)c1,/,?,/,-89*,/,/
SMILES,Marburg entry inh,FMDV antiviral,VACV mCherry inh,HCMV antiviral,Lassa entry inh,Vaccinia Venus
Cc1cc2nc3c(=O)[nH]c(=O)nc-3n(C)c2cc1C=O,/,16µM*,/,/,/,/
O=C(NC1CCCCC1)C(c1cccnc1)N(C(=O)CCl)c1cccc(Cl)c1 (stereo unspecified),?,7.9µM*,?,-104*,?,?
Cc1ccc(OCC(=O)Nc2ccc(OCc3cc(=O)n4ccsc4n3)cc2)cc1C,-1%[46.1 µM],-1%,-1%,-6,14%[46.1 µM],-6%
CCC(=O)C1=C(c2ccc(Cl)cc2)N(C(=O)CC)n2c(C)nnc2S1,/,0%,i[7.34 µM],-99*,0%[46.1 µM],-13%[7.34 µM]
CS(=O)(=O)Nc1c(O)ccc2c1CCCC2C1=NCCN1 (stereo unspecified),/,-3%,-22%,/,/,-12%
CCCCN(CC)C(=O)CSc1nc2c(sc3ccccc32)c(=O)n1CCc1ccccc1,/,-18%,-4%,20,2%[46.1 µM],-6%
O=C(O)c1cccc(NCc2ccncc2)c1,1%,/,/,-61*,/,/
COc1ccc(/C=C/C(=O)c2ccc(C(=O)/C=C/c3ccc(OC)c(OC)c3)cc2)cc1OC,/,?,/,-76*,/,/
FC(F)(F)c1nnc2c(Sc3ccccc3)nc3ccc(Cl)cc3n12,?,?,/,-103*,?,/
O=C(NCCSCc1ccco1)c1ccc(CN2CCOCC2)cc1,27%,/,-4%,43,?,-15%
COc1cccc(NC(=O)CCCNC(=O)Cn2cnc3sc(C)c(C)c3c2=O)c1,5%[46.1 µM],11%,i,-25,0%,-21%
COCCN(C(=S)Nc1ccc(OC)c(Cl)c1)C1CCN(C(C)C)CC1,?,-2%,-8%,?,-12%,-14%
CC1(Cc2cccc(F)c2)C(=O)Nc2ccc(-c3cccnc3)cc21 (stereo unspecified),/,-9%,i,-74*,/,?
O=c1oc2ccc(Br)cc2cc1-c1nc2c(s1)CCc1ccccc1-2,/,/,-20%,/,/,18%
Cc1nc2sc(C(c3ccccc3)N3CCOCC3)c(O)n2n1 (stereo unspecified),1%,/,i,-2,0%,-3%
N#CC(C#N)c1ccnc2ccccc12,/,-29%,-9%,-78*,/,-17%
COc1cc2ccnc(Cc3cccc(OC)c3OC)c2cc1OC,20%[46.1 µM],?,-17%,-72*,/,-21%
Oc1c(C(Nc2cccnc2)c2ccccc2F)ccc2cccnc12 (stereo unspecified),/,/,10µM*,/,/,?
CCOC(=O)c1[nH]c(C)c(CCC(=O)N2CCN(c3cccc(C)c3C)CC2)c1C,/,?,-26%,-24,?,-18%
Cc1ccccc1CCNC(=O)c1ccc(NC(=O)N2CC(C)Sc3ccccc32)cc1 (stereo unspecified),28%[46.1 µM],-23%,-10%,56,14%[46.1 µM],-17%
